GALK inh = GALK (human) enzyme inhibition; P51570; Potency, µM (highest dose often 57.5 µM), for inactives: top-dose activity, negative = inhibition, actives largely listed as inhibitors; recombinant GALK, Kinase-Glo ATP luminescence, 1 h; 44,000 tested, under 10 active;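 also: plate controls were full GALK reaction for no effect and reaction lacking GALK for full effect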
Target sequence (P51570 whole entry, looked up): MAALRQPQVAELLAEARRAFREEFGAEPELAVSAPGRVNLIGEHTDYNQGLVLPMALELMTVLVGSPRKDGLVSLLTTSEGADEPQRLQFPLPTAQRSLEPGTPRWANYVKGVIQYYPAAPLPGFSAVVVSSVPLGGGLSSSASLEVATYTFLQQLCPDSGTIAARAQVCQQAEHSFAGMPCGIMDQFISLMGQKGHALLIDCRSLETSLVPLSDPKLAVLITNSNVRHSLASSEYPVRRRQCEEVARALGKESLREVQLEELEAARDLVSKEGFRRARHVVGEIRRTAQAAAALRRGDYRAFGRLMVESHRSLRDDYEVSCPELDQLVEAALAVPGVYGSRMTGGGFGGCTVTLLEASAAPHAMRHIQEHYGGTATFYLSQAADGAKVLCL
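Human GALK (5 nM) was incubated with 35 uM ATP and 100 uM galactose in 20 mM HEPES pH 8.0 with MgCl2, NaCl, DTT and BSA for 1 h at room temperature. Remaining ATP was measured by Kinase-Glo Plus luminescence.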
S16 viability = S16 Schwann cell cytotoxicity. S16 Pmp22-F2sN Schwann cells viability, CellTiter-Glo, 24 h. Potency, µM (doses to about 57.5 µM), for the others: at the top dose activity change, negative = cytotoxicity, actives largely listed as cytotoxic. actives 0.48% (n = 43,000); also: potency is read from the fitted curve at half-maximal effect; % is scaled to controls: 0 for no effect and ±100 for the full control effect; nearly all actives have a fitted effect of over 65% in size
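CellTiter-Glo counter-screen, qHTS, 1536-well. Cells: S16(c9) Pmp22-F2sN, 500-1,000/well in DMEM + 10% FBS. Cpd 23 nL pin transfer, 24 h, 37C/5% CO2. Read: luminescence, CCD imager.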
PMP22 txn = modulates PMP22 transcription in S16 Schwann cells; S16 Pmp22-F2sN Schwann cells, FLuc/NLuc coincidence luminescence, 24 h; Potency, µM (titrated, usually from 57.5 µM), without a hit: top-dose activity change, negative = inhibition, most hits filed as inhibitors; actives 2% (n = 43,000); active = clear falling dose curves in both reporters; inconclusive = both reporters move, but less clearly or upward; inactive = either reporter flat; the % is the NLuc reporter signal; also: potency is read from the fitted curve at half-maximal effect; % is scaled to controls: 0 for no effect and ±100 for the full control effect
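Rat S16 Pmp22-F2sN cells, 500-1,000/well in phenol red-free DMEM + 10% FBS, compound-treated 24 h (37C, 5% CO2). Luminescence: FLuc read, Stop&Glo added, NLuc read.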
TSG101-PTAP inh = blocks PTAP binding to human TSG101, validation | Q99816 | Fluorescence polarization, FITC-PTAP peptide/Tsg101, 20 min | Potency, µM (series often up to 115 µM), actives largely listed as inhibitors | 44,000 tested, under 10 active; also: potency is read from the fitted curve at half-maximal effect; 0% is about no effect
Target sequence (Q99816 whole entry, looked up): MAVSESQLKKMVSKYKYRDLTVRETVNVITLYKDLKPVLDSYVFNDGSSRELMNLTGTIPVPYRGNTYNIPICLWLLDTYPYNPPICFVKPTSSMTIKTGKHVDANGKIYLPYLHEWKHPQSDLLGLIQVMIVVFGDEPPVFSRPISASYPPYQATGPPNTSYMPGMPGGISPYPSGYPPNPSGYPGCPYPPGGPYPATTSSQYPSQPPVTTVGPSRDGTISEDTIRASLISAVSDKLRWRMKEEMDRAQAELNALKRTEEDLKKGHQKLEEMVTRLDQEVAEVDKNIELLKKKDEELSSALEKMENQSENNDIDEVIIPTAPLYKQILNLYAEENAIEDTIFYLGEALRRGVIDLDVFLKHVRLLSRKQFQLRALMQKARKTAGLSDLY
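Fluorescence polarization: Tsg101 binding domain (10 uM final) in 10 mM HEPES pH 7.5, 0.15 M NaCl, 0.01% Tween 20, 3 mM EDTA, 0.1 mM TCEP; compounds pinned; FITC-PTAP peptide 50 nM final; 20 min, r.t.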
pS6 MEF inh = reduces mTORC1 signaling in Tsc2 and p53 null MEF cells | Tsc2-/- p53-/- MEF, phospho-rpS6 immunofluorescence/PI, 24 h | Potency, µM (titrated, usually from 38.3 µM), for inactives: at the highest dose activity change, negative = inhibition, hits mostly inhibitors | actives 0.78% (n = 44,000);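 also: potency is read from the fitted curve at half-maximal effect; plate controls were DMSO for no effect and rapamycin for full effect; nearly all actives have a fitted effect of over 50% in size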
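Tsc2-/-, p53-/- MEFs (empty-vector stable line) in DMEM + 10% FBS were treated with compounds 24 h at 37 degree Celsius, fixed, and immunostained for phospho-rpS6 (Alexa-488) with propidium iodide counterstain. Laser-scanning cytometry gave % positive cells, normalized against 7.5 nM rapamycin and DMSO.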
NLuc saturating = NanoLuc enzyme inhibition artifact for PMP22 screen; shares compounds with PMP22 txn; actives 4% (n = 690); Secreted NLuc enzyme (filtered S16 cell medium), Nano-Glo luminescence; Potency, µM (titrated, usually from 57.5 µM), for inactives: at the highest dose activity change, negative = inhibition, actives largely listed as inhibitors; also: potency is read from the fitted curve at half-maximal effect; % is scaled to controls: 0 for no effect and ±100 for the full control effect
NLuc Km ctr = inhibits NanoLuc under Km conditions, PMP22 counter-screen; shares compounds with PMP22 txn; secreted NLuc enzyme, coelenterazine luminescence, Km conditions; Potency, µM (titrated, usually from 57.5 µM), inactives show top-dose activity change, negative = inhibition, most hits filed as inhibitors; actives 5% (n = 690); AID 1508639; also: potency is read from the fitted curve at half-maximal effect; % is scaled to controls: 0 for no effect and ±100 for the full control effect
FLuc ctr PMP22 = counter-screen for PMP22 expression modulators: firefly luciferase inhibition. 690 tested, under 10 active. purified P. pyralis FLuc, luminescence, 10 min. shares compounds with PMP22 txn. Potency, µM (doses to about 57.5 µM), for inactives: at the highest dose activity, negative = inhibition, most hits filed as inhibitors; also: % of control where 0% means no effect
S16 viab conf = confirmation of cytotoxicity in S16 Pmp22-F2sN Schwann cells (luciferase reporters placed in the Pmp22 gene) | shares compounds with PMP22 txn | Potency, µM (series often up to 57.5 µM), for the others: top-dose activity change, negative = viability loss, usual class: cytotoxic | S16 Schwann cells viability, CellTiter-Glo ATP luminescence, 24 h | actives 7% (n = 690); also: potency is read from the fitted curve at half-maximal effect; % is scaled to controls: 0 for no effect and ±100 for the full control effect
PMP22 txn conf = PMP22 transcription modulation, confirmatory | shares compounds with PMP22 txn | S16 Schwann cells Pmp22-F2sN, dual luciferase, 24 h | Potency, µM (doses to about 57.5 µM), for inactives: at the top dose activity change, negative = inhibition, usual class: inhibitors | actives 22% (n = 690) | AID 1508646; active = clear falling dose curves in both reporters; inconclusive = both reporters move, but less clearly or upward; inactive = either reporter flat; the % is the FLuc reporter signal; also: potency is read from the fitted curve at half-maximal effect
PMP22 HiBiT cnf = rat PMP22 protein level modulation, confirmatory | shares compounds with PMP22 txn | S16 Schwann cells Pmp22-HiBiT, luminescence, 48 h | Potency, µM (titrated, usually from 27.9 µM), for inactives: top-dose activity change, negative = inhibition, most hits filed as inhibitors | 95 tested, under 10 active | AID 1508647
Numbers without * were called inactive; i = inactive; ? = inconclusive; . = no result given. Most compounds without a hit are left out; they make up all but 2.8% or so of the library. Unless noted, calls follow the shape of the dose curve; as a rule, active = well fitted curve in the direction sought with a large enough effect; inconclusive = small, poorly fitted or top-dose-only effect, or another doubt; inactive = no such curve, though single readings can be large; an effect the other way counts as inactive or inconclusive.

SMILES	GALK inh	S16 viability	PMP22 txn	TSG101-PTAP inh	pS6 MEF inh	NLuc saturating	NLuc Km ctr	FLuc ctr PMP22	S16 viab conf	PMP22 txn conf	others
CCN(CC)S(=O)(=O)c1cc(-c2nnc(Nc3ccc(OC)c(C(N)=O)c3)c3ccccc23)ccc1C	2%	.	.	i	-7%	.	.	.	.	.
CCCCOc1ccc(NC(=O)CSc2ccc(C(=O)O)cn2)cc1	8%	5%	34%	i	-4%	.	.	.	.	.
CCc1c(C)c(C#N)c2nc3ccccc3n2c1Nc1cccc(C(F)(F)F)c1	7%	0%	-4%	i	-21%	.	.	.	.	.
Cc1cccc(OCC(=O)Nc2ccc3c(c2)N(C)C(=O)c2ccccc2S3)c1	3%	?	?	i	-13%	.	.	.	.	.
COc1ccc(NC(=O)CN2C(=O)C(=O)c3ccccc32)c(OC)c1	4%	.	.	i	?	.	.	.	.	.
Cc1ccc(C)n1-c1nnc(N2CCCC(C(=O)NCc3ccccc3)C2)s1 (configuration not stated)	0%	-7%	?	i	-12%	.	.	.	.	.
CN1C(=O)c2ccccc2Sc2ccc(NC(=O)COc3ccccc3)cc21	-2%	-27%	12µM*	i	-19%	?	?	0%	-8%	-32%
Cn1c(=O)n(C)c2cc(N3CCOCC3)c(NS(=O)(=O)c3cccc(C#N)c3)cc21	-3%	-12%	6%	i	-2%	.	.	.	.	.
COc1ccc(CCNC(=O)c2c(O)nc3c(C)cccn3c2=O)cc1OC	6%	-5%	-29%	i	-26%	.	.	.	.	.
COCCCn1c(=N)c(C(=O)NC2CCCC2)cc2c(=O)n3cccc(C)c3nc21	0%	8%	?	i	-1%	-6%	1%	3%	20%	?
Cc1ccc(S(=O)(=O)c2nnn3c2nc(NC2CCCCCC2)c2sccc23)cc1C	3%	1%	20µM*	i	-9%	?	-4%	-8%	6%	16µM*	PMP22 HiBiT cnf=?
CCOc1ccccc1C(=O)Nc1cccc(-c2nc3ccccc3s2)c1	-7%	?	-73%	i	-1%	.	.	.	.	.
O=C(c1nc(-c2ccc(Cl)cc2)n2c1CCCCC2)N1CCN(c2ccc(F)cc2)CC1	5%	?	?	i	-7%	.	.	.	.	.
CC1CCN(S(=O)(=O)c2ccc3ncn(CC(=O)Nc4ccccc4C(F)(F)F)c(=O)c3c2)CC1	2%	0%	?	i	3%	-12%	2%	5%	-11%	-15%
CCOC(=O)c1cc2c(=O)n3ccccc3nc2n(CC(C)C)c1=NC(=O)COc1ccc(Cl)cc1	6%	-6%	16µM*	i	2%	-15%	1%	-4%	-26%	?
CCS(=O)(=O)c1ncc(Cl)c(C(=O)NCc2ccccc2)n1	2%	?	8.4µM*	i	2.6µM*	-7%	-20%	3%	15µM*	6.9µM*
Cc1cccc(Nc2nc3c(S(=O)(=O)c4ccc(Br)cc4)nnn3c3ccsc23)c1C	?	-4%	12µM*	i	5%	-17%	?	11%	7%	?
CCn1c(CN2CCCCC2)nc2cc(NC(=O)c3ccccc3[N+](=O)[O-])ccc21	0%	-7%	?	i	-10%	.	.	.	.	.
COc1cc(CN2CCc3nc(N4CCN(c5ncccn5)CC4)ncc3C2)cc(OC)c1OC	-3%	?	?	i	14%	.	.	.	.	.
COc1ccc(-c2c(C)nn3c(N4CCN(c5cc(Cl)ccc5C)CC4)cc(C)nc23)cc1OC	0%	13%	15µM*	i	-18%	-16%	?	3%	1%	-37%
Cc1ccc(CNC(=O)c2nc(SCc3ccccc3C)ncc2Cl)cc1	8%	1%	-16%	i	-3%	.	.	.	.	.
COc1ccc(OC)c(NC(=O)c2c(NCc3ccc(C)o3)sc3c2CCCCC3)c1	1%	?	?	i	?	.	.	.	.	.
CSc1ccc(-c2nnn(CC(=O)Nc3sc4c(c3C#N)CCC(C(C)(C)C)C4)n2)cc1 (configuration not stated)	8%	12%	-12%	i	-3%	.	.	.	.	.
CCCCS(=O)(=O)c1nc(-c2ccc(Br)cc2)cc(-c2ccccc2)c1C#N	2%	?	6.8µM*	i	5.2µM*	-12%	3%	4%	-12%	9.3µM*	PMP22 HiBiT cnf=98%
CCCn1ccc2c(OCC(=O)Nc3ccc(C(F)(F)F)cc3)cccc2c1=O	-4%	5%	-6%	i	-4%	.	.	.	.	.
COc1cc(OC)c(NS(=O)(=O)c2ccc3c(c2)NC(=O)CCS3)cc1Cl	0%	?	14µM*	i	6%	?	?	-1%	-11%	?
CCC(Sc1nnc(-c2ccc(OC)cc2)c(-c2ccc(OC)cc2)n1)C(=O)Nc1cccc(OC)c1 (configuration not stated)	-1%	0%	13%	i	8%	.	.	.	.	.

Bioassay records deposited in PubChem BioAssay by National Center for Advancing Translational Sciences (NCATS).
